PubChem BioAssay AID651661 (Broad Institute, 2012)
Hit rate of the full screen: of about 350,000 compounds, about 2,300 (0.66%) were called active. The list comes from a sample in which actives are over-represented; it also holds similar structures and randomly drawn compounds. Values without a mark were called inactive.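 How the source made its calls: active means mean inhibition of at least 50% after viability correction, with every replicate also passing that limit; inconclusive means mean reaches 50% but only one of two replicates passes; inactive means the rest.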

assay: EWS/Fli-driven NR0B1 reporter inhibitors, primary screen, A673 cells, NR0B1 luciferase, luminescence, MLPCN library (AID 651661); settings: viability-normalised, at 12.6 µM, hits give high values;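 further: firefly luciferase signal divided by Alamar Blue viability fluorescence both relative to DMSO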

With COc1ccccc1S(=O)(=O)N[C@@H]1CC[C@H](CCn2cc(C3CCCC3)nn2)O[C@H]1CO as the compound, how does the inhibition read?
The inhibition was -6.51%.

Which inhibition does the source give for CC(C)C#Cc1ccc([C@H]2[C@@H](C#N)N(C(=O)CN(C)C)[C@H]2CO)cc1 here?
Its inhibition is 2.38%.

Which inhibition does the source give for CCN(CC)CCCNC(=O)c1cc2c(=O)[nH]c3ccc(C)cc3c2s1 here?
Its inhibition is 7.57%.

Which inhibition does the source give for Cc1ccc(S(=O)(=O)NC[C@H]2CC[C@@H]3[C@@H](CN3Cc3ccccc3C(=O)O)O2)cc1 here?
Its inhibition is 4.08%.

For O=C1CN(S(=O)(=O)c2ccccc2)C[C@H]2[C@H](c3ccc(C#CCc4ccccc4)cc3)[C@@H](CO)N12, which inhibition is on record?
Its inhibition is -2.75%.

With CC(C)NC(=O)N1[C@H](C#N)[C@H](c2ccc(C#CC3CCCCC3)cc2)[C@H]1CO as the compound, how does the inhibition read?
Its inhibition is 19.7%.

Which inhibition does the source give for CO[C@H]1CN(C)C(=O)c2cc(NS(=O)(=O)c3ccccc3)ccc2OC[C@H](C)N(C(=O)NC(C)C)C[C@@H]1C here?
The inhibition was -7.63%.

Which inhibition does the source give for C[C@H]1CN([C@@H](C)CO)C(=O)c2cc(/C=C/c3ccccc3)cnc2O[C@@H]1CN(C)C(=O)NC1CCCCC1 here?
Its inhibition is -13.4%.

Which inhibition does the source give for CC(=O)Nc1ccc(S(=O)(=O)Nc2ccc(N3CCCCC3)cc2)cc1 here?
The inhibition was 63.2% (active).

For C[C@@H]1CN([C@H](C)CO)C(=O)c2cc(NC(=O)Nc3ccc(F)cc3)ccc2O[C@@H](C)CCCCO[C@@H]1CN(C)CC1CCCCC1, which inhibition is on record?
Its inhibition is 58.8% (active).

For COc1ccc(/C=C/C(=O)OCC(=O)NC2CCCCCC2)cc1OC, which inhibition is on record?
Its inhibition is -1.04%.

Which inhibition does the source give for COc1ccc2c3c([nH]c2c1)[C@@H](CO)N(C(=O)CN1CCOCC1)CC31CCN(C)CC1 here?
Its inhibition is -7.25%.

Which inhibition does the source give for COCC(=O)Nc1ccc2c(c1)OC[C@H](C)N(Cc1ccccc1)C[C@H](C)[C@@H](OC)CN(C)C2=O here?
Its inhibition is 20.9%.

With COc1cc2[nH]c(=S)n(Cc3ccc(F)cc3)c(=O)c2cc1OC as the compound, how does the inhibition read?
Its inhibition is 11.2%.

Which inhibition does the source give for COc1ccc(CNS(=O)(=O)c2cc(Br)ccc2Br)cc1 here?
Its inhibition is -12%.

Which inhibition does the source give for O=C(CSc1ncn[nH]1)Nc1ccc(Br)cc1Br here?
Its inhibition is -25.6%.

Which inhibition does the source give for CCCc1cc(=O)[nH]c(SCC(=O)c2c(N)n(CC(C)C)c(=O)n(C)c2=O)n1 here?
Its inhibition is 61.7% (active).

For Cc1ccccc1S(=O)(=O)N1C[C@@H]2N[C@H](C1)C2c1ccc(-c2cccc(C(=O)N(C)C)c2)cc1 (stereo partly specified), which inhibition is on record?
The inhibition was -5.91%.

With C[C@H](CO)N1C[C@H](C)[C@H](CN(C)CC2CCCCC2)Oc2ccc(NC(=O)CCCCCC(=O)Nc3ccccc3N)cc2CC1=O as the compound, how does the inhibition read?
Its inhibition is 51.8% (active).

For C=C(C)C(=O)O[C@H]1C/C(C)=C\C(=O)/C=C(\C)[C@H](O)[C@@H]2OC(=O)C(=C)[C@@H]21, which inhibition is on record?
The inhibition was 74% (active).

Which inhibition does the source give for COC(=O)C[C@H]1C=C[C@H](NC(=O)Nc2ccc(C(F)(F)F)cc2)[C@@H](CO)O1 here?
The inhibition was -13.7%.

For Cc1cc(C(=O)Nc2cccc3c2O[C@H](CN(C)C(=O)Nc2ccccc2)[C@@H](C)CN([C@H](C)CO)C3=O)n(C)n1, which inhibition is on record?
The inhibition was -4.28%.

With COC(=O)C(CC#Cc1ccc2c(c1)[C@]1(C(=O)N2)[C@H](c2ccccc2OCCO)N2[C@H](c3ccccc3)[C@H](c3ccccc3)OC(=O)[C@H]2[C@@H]1C(N)=O)C(=O)OC as the compound, how does the inhibition read?
The inhibition was 70.7% (active).

For C[C@@H]1CN([C@@H](C)CO)C(=O)Cc2cc(NC(=O)CCCCCC(=O)Nc3ccccc3N)ccc2O[C@H]1CN(C)C(=O)Nc1ccc(C(F)(F)F)cc1, which inhibition is on record?
The inhibition was 8.79%.

With C[C@@H]1CN([C@@H](C)CO)C(=O)Cc2cc(NC(=O)Nc3ccc4c(c3)OCO4)ccc2O[C@@H]1CN(C)CC1CCCCC1 as the compound, how does the inhibition read?
The inhibition was -9.05%.

Which inhibition does the source give for COC(c1ccccc1)(c1ccccc1)C(Oc1nc(C)cc(C)n1)C(=O)O (stereo unspecified) here?
The inhibition was 3.9%.

For O=C(NCc1ccncn1)[C@@H]1[C@@H](CO)[C@@H]2Cn3c(ccc(-c4ccc(F)cc4)c3=O)[C@@H]2N1CC1CC1, which inhibition is on record?
The inhibition was 5.67%.

For C[C@H](CO)N1C[C@H](C)[C@@H](CN(C)S(=O)(=O)c2cn(C)cn2)OCCCC[C@H](C)Oc2ccc(NC(=O)Cc3ccccc3)cc2C1=O, which inhibition is on record?
Its inhibition is 2.69%.

Which inhibition does the source give for C[C@H](CO)N1C[C@H](C)[C@@H](CN(C)CC2CC2)Oc2ccc(NS(=O)(=O)c3cn(C)cn3)cc2CC1=O here?
Its inhibition is -13.9%.

With CCOCCC(=O)Nc1ccc2c(c1)c(=O)n(C)n2-c1ccc2ccccc2c1 as the compound, how does the inhibition read?
The inhibition was 56.3% (active).

For CN1CCN(CCCCOc2ccccc2-c2ccccc2)CC1, which inhibition is on record?
The inhibition was -2.32%.

For Cc1cccc(S(=O)(=O)N2C[C@@H]3[C@H](c4ccccc42)[C@@H](CO)N3C(=O)c2ccccc2)c1, which inhibition is on record?
The inhibition was 1.99%.

Which inhibition does the source give for CNC(=O)C[C@@H]1CC[C@H]2[C@@H](COc3ccc(NC(=O)NCc4ccccc4)cc3C(=O)N2C)O1 here?
The inhibition was -5.62%.

For CCOc1ccc(OCc2cccc(C(=O)N(CC)CC)c2)cc1, which inhibition is on record?
The inhibition was 67.8% (active).

With COc1ccc(CNS(=O)(=O)c2cc(-c3cc(C)no3)ccc2C(C)C)cc1 as the compound, how does the inhibition read?
The inhibition was 55.5% (active).

Which inhibition does the source give for COc1cc(OC)c(C(=O)NCc2ccc3c(c2)OCO3)cc1OC here?
The inhibition was 9.01%.

With CCCN1C[C@@H](C)[C@@H](OC)CN(C)C(=O)c2cc(NC(=O)C3CCC3)ccc2OC[C@H]1C as the compound, how does the inhibition read?
Its inhibition is 4.62%.

For C[C@H]1CN([C@@H](C)CO)C(=O)c2cc(-c3ccncc3)cnc2O[C@@H]1CN(C)C(=O)c1cccc(F)c1, which inhibition is on record?
Its inhibition is -6.09%.

With CC(C)OC(=O)c1ccc(NCc2cc(O)ccc2O)cc1Cl as the compound, how does the inhibition read?
The inhibition was 59.4% (active).

Which inhibition does the source give for CN1CCN(CCCNC(=O)c2ccc(/C=C3\Oc4ccccc4N(Cc4ccc(Cl)cc4)C3=O)cc2)CC1 here?
Its inhibition is 62.2% (active).

Which inhibition does the source give for COc1ccc(CNS(=O)(=O)c2ccc(-c3cnc(C4CC4)o3)cc2)cc1 here?
The inhibition was 4.87%.

Which inhibition does the source give for CCS(=O)(=O)N1CC2(CN(C(=O)c3ccc(F)cc3)[C@H](CO)c3c2c2ccc(OC)cc2n3C)C1 here?
The inhibition was -3.98%.

Which inhibition does the source give for COc1cccc(C(=O)Nc2ccc3c(c2)C(=O)N(C)C[C@@H](OC)[C@H](C)CN(C(=O)C2CCOCC2)[C@H](C)CO3)c1 here?
The inhibition was -12.9%.

Which inhibition does the source give for C[C@@H]1CN([C@@H](C)CO)S(=O)(=O)c2ccc(C#Cc3ccccc3)cc2O[C@@H]1CN(C)C(=O)Nc1ccccc1 here?
Its inhibition is 11%.

For CCCNC(=O)N1CCC2(CC1)CN(C(=O)c1cccnc1)[C@@H](CO)c1[nH]c3cc(OC)ccc3c12, which inhibition is on record?
Its inhibition is -3.43%.

With C[C@@H]1CN([C@H](C)CO)C(=O)Cc2cc(NC(=O)Nc3cccc4ccccc34)ccc2O[C@@H]1CN(C)Cc1ccc(C(F)(F)F)cc1 as the compound, how does the inhibition read?
The inhibition was -4.39%.
